Bioassay records from PubChem BioAssay.
In the library only some 2.7% were active in any assay of this set; here they are far more common.
GLP-1R agonist: activates the human GLP-1 receptor | Potency, µM (doses to about 45.6 µM), for the others: at the top dose activation, hits mostly activators | 380,000 compounds, 0.007% hits | P43220 | HEK293 GLP-1R CRE-luciferase, luminescence, 4-6 h; cells express a hypersensitive GLP-1R form | AID 624172; further: % of control where 0% means no effect
Target sequence (P43220 whole entry, looked up): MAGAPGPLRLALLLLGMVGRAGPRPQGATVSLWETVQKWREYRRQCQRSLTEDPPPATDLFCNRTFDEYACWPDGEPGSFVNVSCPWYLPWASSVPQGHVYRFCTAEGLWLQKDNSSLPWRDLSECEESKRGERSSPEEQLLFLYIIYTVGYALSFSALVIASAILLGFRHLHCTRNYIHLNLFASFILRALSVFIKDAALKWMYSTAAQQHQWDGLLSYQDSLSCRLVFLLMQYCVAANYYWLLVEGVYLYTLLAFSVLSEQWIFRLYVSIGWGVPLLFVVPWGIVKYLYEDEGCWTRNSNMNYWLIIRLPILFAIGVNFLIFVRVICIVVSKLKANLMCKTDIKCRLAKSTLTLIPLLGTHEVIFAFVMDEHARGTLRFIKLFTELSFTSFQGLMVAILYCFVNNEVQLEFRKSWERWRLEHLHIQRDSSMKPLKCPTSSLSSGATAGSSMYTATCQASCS
GLP1R inv ag: GLP-1 receptor (human) inverse agonism. 410,000 compounds, 1.6% hits. HEK293 GLP-1R CRE-luciferase, luminescence, 24 h; GLP-1R form is constitutively active. Potency, µM (series often up to 38.3 µM), for the others: top-dose activity change, negative = inhibition, usual class: inhibitors. P43220; further: on the % scale 0 is the no-effect control and ±100 the full control effect; nearly all actives have a fitted effect of over 55% in size
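Stable HEK293 clone (constitutively active GLP-1R + cAMP-response luciferase); 200 cells/uL plated, 12 h pre-culture, compound 24 hr, 37 deg C/5% CO2; detection reagent 12 min RT; luminescence.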
BRCA1 expr up: increases BRCA1 expression. Potency, µM (series often up to 46.1 µM), for inactives: at the highest dose activation, actives largely listed as activators. MCF7-BRCA1-FFLuc reporter, luminescence, 48 h; response scale: scaled: vehicle 0%, 10 µM genistein 100%. 380,000 compounds, 1.1% hits. AID 624202; further: nearly all actives have a fitted effect of over 80% in size
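MCF7 cells carrying a BRCA1-firefly luciferase reporter (2000 cells/well, phenol-red free MEM) were attached for 2 h at 37 °C, then given compounds for 48 h. Luminescence was read 15 min after luciferase reagent; activity normalized to genistein (10 microM) and DMSO.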
HEK293 tox: cytotoxicity in counter-screen for GLP-1R inverse agonists; HEK293 cAMP-luciferase reporter cells, luminescence, 24 h; Potency, µM (top dose mostly 38.3 µM), for inactives: top-dose activity change, negative = inhibition, usual class: inhibitors; 410,000 compounds, 0.13% hits; AID 624418;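 further: loss of luciferase light is scored as toxicity; on the % scale 0 is the no-effect control and ±100 the full control effect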
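1536-well qHTS counterscreen of the MLSMR; 200 cells/uL, 12 h pre-incubation, 23 nL cpd, 24 h at 37 deg C 5% CO2, luciferase detection reagent, 12 min RT, luminescence. Inhibition = undesired.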
Integrin act MD: activators of alpha7 integrin expression for muscular dystrophy; alpha7betagal myoblasts, beta-gal FDG fluorescence, 48 h; Potency, µM (top dose mostly 38.3 µM), for inactives: at the highest dose activation, actives largely listed as activators; 350,000 compounds, 0.064% hits;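 further: 100% = response of the positive control SU9516; nearly all actives have a fitted effect of over 60% in size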
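alpha7betagal+/- myoblasts (passage 13, 250/well) treated 48 h at 37C with compounds at 1:260 dilution of DMSO stock. Lysed, then beta-galactosidase activity read as FDG fluorescence (ex 480/em 540) after 30 min, with pre-read for autofluorescence.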
The depositor's hits bear a star; ? = inconclusive; / = no result shown; ! = a repeat was not active; [ ] = dose if it differs, or a comment. The call rests on the fitted dose curve; in most records, active means well fitted curve in the direction sought with a large enough effect; inconclusive means small, poorly fitted or top-dose-only effect, or another doubt; inactive means no such curve, though single readings can be large; an effect the other way counts as inactive or inconclusive. Potency means the concentration at half of the fitted maximal effect.

SMILES	GLP-1R agonist	GLP1R inv ag	BRCA1 expr up	HEK293 tox	Integrin act MD
COc1ccc(-n2nc(C(=O)Nc3ccc(C(C)=O)cc3)nc2-c2ccccc2)cc1	/	?	-21%	-13%	/
COc1cc(NC(=O)c2cc3ccccc3cc2O)c(OC)cc1Cl	-3%	?	-65%	37%	-74%
CCc1ccccc1N(C)C(=O)Nc1cn(CC(C)C)c(=O)c2ccccc12	-4%	?	-6%	-1%	/
COc1ccccc1N(C)S(=O)(=O)c1ccc(C(=O)OCC(=O)N(C)c2ccccc2)cc1	5%	3.2µM*	-1%	-1%	5%
CC1CCCN(C(=O)COc2ccc3c(c2)OCO3)C1 (configuration not stated)	-2%	33%	0%	-5%	3%
CCC/C=N/Nc1nc2ccccc2s1	-2%	?	57%	-3%	1%
Cc1ccc(N/C=C/c2onc(C)c2[N+](=O)[O-])cc1	-1%	14%	6.3µM*	6%	11%
COc1ccc(NC(=O)CN(Cc2ccccc2)S(=O)(=O)c2ccc(C)cc2)cc1Cl	/	10µM*	/	-5%	/
COc1ccc(C)cc1NC(=O)CC1NCCNC1=O (configuration not stated)	/	8%	/	14%	/
CCC(=O)N1CCc2cc(S(=O)(=O)NCCC(=O)Nc3cccc(SC)c3)ccc21	/	1%	/	-7%	/
CC(C)Cn1c(SCc2cccc(F)c2)nc2ccsc2c1=O	8%	?	-7%	5%	/
CC(C)(C)N/N=C/c1cc(Cl)cc([N+](=O)[O-])c1O	-21%	-1%	-34%	?	7%
N#C/C(=N\Nc1ccc(S(=O)(=O)N2CCOCC2)cc1)C(N)=S	-1%	?	11%	?	6%
Oc1[nH]c2ccc(Br)cc2c1N=NC(=S)NCC1CCCO1 (configuration not stated)	2%	13%	-41%	?	19%
CCc1ccc(Nc2nc(-c3cc4cccc(OC)c4oc3=O)c(CC)s2)cc1	/	?	/	-4%	/
Clc1ccc(-c2nnc(CSc3nnc(-c4cccs4)n3Cc3ccccc3)o2)cc1	-8%	10µM*	-56%	-19%	-22%
CC(C)(C)OC(=O)N(Cc1ccccc1)Cc1ccccc1OCc1cccc(NC(=O)C2CC2)c1	3%	10µM*	-23%	-2%	-16%
Cc1ccc(C)c(NC(=O)Cn2cc(S(=O)(=O)N3CCCC3)c(S(=O)(=O)N3CCCC3)c2)c1	/	10%	/	0%	/
COc1cccc(CNC(=O)CCCN2C(=O)CSc3c2c(C)nn3-c2ccccc2)c1	/	-24%	0%	-7%	/
CCc1ccc(N(C(=O)c2snc(C(N)=O)c2N)C(C(=O)NC2CCCC2)c2ccco2)cc1 (configuration not stated)	12%	?	-62%	-3%	2.5µM*
CC(C)(C)c1cc(NC(=O)c2cccs2)no1	-1%	-6%	?	2%	15%
COc1ccc(NC(=O)NC(=O)c2ccccc2)cc1	-3%	6%	1.1µM*	5%	?
CC(C)(C)c1cc(NC(=O)c2cccnc2)no1	0%	-2%	7.1µM*	4%	-14%[7.66 µM]
OC1CCN(C(=S)NCCc2ccccc2)CC1	5%	12%	24%	7%	0%
Cc1ccc(-n2ncc3c(NC4CCCCC4)ncnc32)cc1	/	10µM*	/	-21%	/
SMILES	GLP-1R agonist	GLP1R inv ag	BRCA1 expr up	HEK293 tox	Integrin act MD
CCOC(=O)c1cc(-c2ccc(F)cc2)n(CCC(=O)Nc2ccccc2OC)c1C	/	10µM*	/	-3%	/
COc1ccc(S(=O)(=O)NCC(c2ccco2)S(=O)(=O)c2ccc(C)cc2)cc1C (configuration not stated)	/	-23%	/	3%	/
Cc1ccc(/C=N/N(C)S(=O)(=O)c2ccc(C)cc2)cc1	7%	10µM*	-25%	7%	-37%
CCCCOc1ccc2c(c1)C(=O)c1cc(O)ccc1-2	?	79%[7.66 µM]	3.5µM*	18%[7.66 µM]	-17%
CCN1C(=O)[C@H]2[C@@H](c3ccc(-c4cccc(Cl)c4)c(OC)c3)N3CCCC[C@@]3(C(=O)OC)[C@H]2C1=O	-3%	?	0%	-21%	-32%
Cc1nc2sccn2c(=O)c1S(=O)(=O)Nc1cc(C(F)(F)F)ccc1Cl	/	?	/	-4%	/
COc1ccc(N2Cc3cccc(C(=O)Nc4ccc(F)cc4)c3C2=O)cc1	/	-20%	/	-14%	/
Cc1noc(-c2ccc(NC(C)c3ccccc3)c([N+](=O)[O-])c2)n1 (configuration not stated)	/	-23%	-1%	-15%	/
Cc1ccc(N/C=C/C(=O)c2ccc(C)cc2)cc1	0%	10%	113%	-2%	8%
CCOC(=O)c1cc(S(=O)(=O)N2CCN(c3ccccc3F)CC2)[nH]n1	-1%	19%	-3%	6%	/
Cc1cc(-n2c(C)cc(C(=O)CSc3ccccn3)c2C)no1	19%	?	4µM*	3%	5%
COC(=O)Cc1ccc(NC(=O)c2ccc(Br)o2)cc1	-10%	9%	13µM*	-7%	3%
COc1ccc(CCN2C(=S)N(C)C(=O)C2CC(=O)Nc2ccc(OC)cc2)cc1 (configuration not stated)	17%	?	-19%	4%	-11%
CCc1ccccc1NC(=O)/C(=C/c1ccco1)c1ccccc1	-4%	7.1µM*	-22%	-5%	5%
CCOC(=O)c1c(/N=C/N(C)C)sc(/C=N/Nc2ccccc2)c1-c1ccccc1Cl	10%	3.5µM*	-3%	-7%	-1%
COc1cccc(-c2csc(N3CCN(CC(=O)NNC(=O)c4ccc(Br)cc4)CC3)n2)c1	-3%	11µM*	-49%	4%	45%
COc1ccc(C(=O)NCCn2cc(SCC(=O)Nc3ccc(F)cc3)c3ccccc32)cc1	-14%	?	-3%	-27%	/
COc1ccccc1C1CC(c2ccc(NS(C)(=O)=O)cc2)=NN1C(=O)c1ccccc1 (configuration not stated)	5%	-20%	-3%	6%	-8%
CC1CC=C(c2ccccc2)C(=S)N1 (configuration not stated)	1%	10µM*	-9%	?	23%
COc1ccc(S(=O)Cc2ccc(C(=O)N3CCN(c4cccc(C)c4C)CC3)o2)cc1 (configuration not stated)	-5%	7.1µM*!	-4%	2%	8%
CC[C@]12c3[nH]c4ccc(Cl)cc4c3CCN1C(=O)[C@@H](CC(=O)NCc1cccc(C(F)(F)F)c1)C[C@@H]2C(=O)N1CCN(C(=O)c2ccco2)CC1	-1%	10µM*	-72%	?	-40%
CCC(C)c1ccccc1NC(=O)CN(C)CCOc1ccc(Cl)cc1 (configuration not stated)	12%	10µM*	-34%	-21%	-1%
Cn1c(-c2ccccc2)cnc1SCC(=O)N1CCCCC1	-31%	4µM*	?	-13%	6%
COc1ccccc1CNC(=O)CSC1=Nc2ccccc2N=C(c2ccc(F)cc2)C1	1%	0%	-8%	-4%	/
COc1ccc(NC(=O)c2cnc(N3CCCCC3)c3ccccc23)cc1Cl	/	?	/	-8%	/
COc1ccc2c(c1OC)C(=O)N1c3ccccc3SC21 (configuration not stated)	22%	68%	5µM*	3%	5%
